Experimental findings from PubChem BioAssay AID1663 (Broad Institute, 2009) are described below.

Hit rate of the full screen: of about 300,000 compounds, about 660 (0.22%) were called active.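 Rule for the calls: active = mean replicate score, as percent of positive control, at or above 50; inconclusive = mean below 50 but at least one replicate at or above 50; inactive = mean and every replicate below 50.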 The sample as a whole holds a higher share of actives than the screen did.

The assay in a line: blockers of SFLLRN-triggered platelet ATP release – cell-based, MLPCN, human platelets, primary screen (AID 1663). To be noted: human platelet-rich plasma, SFLLRN dense granule ATP release, luminescence; hits give high values;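 compounds screened at 7.5 µM in platelet-rich plasma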.
By inhibition is commonly meant the relative decrease from the control value, in per cent. `CCn1c(SC(C)C(=O)Nc2ccc(N3CCOCC3)cc2)nnc1-c1ccco1` (stereo not drawn): the inhibition was -6.89% (inactive).

For `CC(CCc1ccc(O)cc1)NCc1ccc(Cl)cc1Cl` (stereo not drawn), the inhibition was 1.67% (inactive).

As for `Cc1nn(CC(=O)Nc2ccc3c(c2)OCO3)c(C)c1[N+](=O)[O-]`, the inhibition was 11.1% (inactive).

For `O=C(Cc1cccs1)Nc1nnc(SCc2ccc(F)cc2)s1`, the inhibition is -6.18% (inactive).

For the compound `O=C(CSc1ccc2nnc(-c3ccccc3)n2n1)N1CCCc2ccccc21`, the inhibition is 17.4% (inactive).

On to `O=C(CCN1CCc2ccccc2C(O)(c2ccccc2)C1)c1ccc2c(c1)OCCO2` (stereo not drawn), for which the inhibition is -76.9% (inactive).

Regarding `CCOCCCN(C(=O)Cn1nnc(-c2ccc(OC)c(OC)c2)n1)C(CC)C(=O)NC1CCCC1` (stereo not drawn), the inhibition is 7.27% (inactive).

Regarding `Oc1ccc(CNc2ccccc2O)cc1`, the inhibition is 4.21% (inactive).

As for `O=C(Nc1cccc(-c2cscn2)c1)C1CCN(Cc2ccsc2)CC1`, the inhibition was -6.81% (inactive).

As to `O=C(NCc1ccccc1)C1CCN(C(=O)Cc2ccccc2)CC1`, the inhibition is -35.6% (inactive).

As for `CCOC(=O)c1cc2cc3ccccc3cc2oc1=O`, the inhibition was 8.56% (inactive).

As to `Cc1c(C(=O)NCCN2CCOCC2)sc2nc(-c3ccc(F)cc3)cn12`, the inhibition was 10.4% (inactive).

`OCCC1CN(Cc2cccc(OC3CCCC3)c2)CCN1Cc1ccsc1` (stereo not drawn): the inhibition is -11.2% (inactive).

Take `CCCCNC(=O)C1(c2ccc(OC)cc2)CCOCC1`: the inhibition is 4.45% (inactive).

Regarding `O=S(=O)(c1ccccc1)N1CCc2ccccc21`, the inhibition is 2.42% (inactive).

Turning to `C/C=C/C(=O)OCC(=O)Nc1ccc(F)cc1Cl`, the inhibition was 1.87% (inactive).

Consider `CCOC(=O)C1C(c2ccc(Cl)cc2)NC(=S)NC1(O)C(F)(F)F` (stereo not drawn), for which the inhibition is -3.31% (inactive).

In the case of `O=C(CSc1nnc(SCc2ccc(F)cc2)s1)Nc1ccc(C(=O)O)cc1`, the inhibition is 65.9% (active).

Take `COc1ccc(/C=N/NC(=O)c2ccccc2)cc1OS(=O)(=O)c1ccccc1`: the inhibition is 2.24% (inactive).

Take `COc1ccc(S(=O)(=O)NC(C)C(=O)Nc2cccc([N+](=O)[O-])c2)cc1` (stereo not drawn): the inhibition was 3.55% (inactive).

Take `C=CCNCCCCOc1ccccc1`: the inhibition was 3.06% (inactive).

In the case of `Cc1ccc(C)c(OCCC(=O)OCC(=O)N2CCN(c3ccccc3)CC2)c1`, the inhibition was -18.4% (inactive).

On to `CC1(C)CC[C@]2(C(=O)O)CC[C@]3(C)C(=CCC4[C@@]5(C)CC[C@H](O)C(C)(C)C5[C@H](O)C[C@]43C)[C@@H]2C1` (stereo partly drawn), for which the inhibition is 3.05% (inactive).

Consider `Cc1cccc(N2CC(C)Cn3c2nc2c3c(=O)n(CC(=O)OCc3ccccc3)c(=O)n2C)c1` (stereo not drawn), for which the inhibition was 55.7% (active).

In the case of `CCOC(=O)/C=C/c1ccc(C(F)(F)F)cc1S(=O)(=O)NC(C)(C)C`, the inhibition is 0.739% (inactive).

Take `Cc1nc(CC(=O)NNS(=O)(=O)c2ccc(F)c(Cl)c2)cs1`: the inhibition is 12.2% (inactive).

For the compound `CC(C)=CCN1CCN(Cc2cc3ccccc3[nH]2)CC1CCO` (stereo not drawn), the inhibition is 9.2% (inactive).

For `O=C(O)CC/C(=C\c1cc2c(cc1Br)OCO2)c1nc2ccccc2s1`, the inhibition is 17.4% (inactive).

In the case of `COc1ccccc1NC(=O)Nc1nnc(Cc2ccc(F)cc2)s1`, the inhibition was 1.62% (inactive).

With `Cc1ccc(NC(=O)OCc2cncs2)cc1`, the inhibition was -1.58% (inactive).

In the case of `CCN1CCN(C(=O)C2CCCN(S(=O)(=O)c3ccc(OC)c(OC)c3)C2)CC1` (stereo not drawn), the inhibition is 5.04% (inactive).

Consider `CC(C)(C)NC(=O)NC(=O)COC(=O)C1c2ccccc2Oc2ccccc21`, for which the inhibition was -3.75% (inactive).

`CSCCC(NC(=O)COc1ccccc1)C(=O)OCCOc1ccc(F)cc1` (stereo not drawn): the inhibition was -11.3% (inactive).

Regarding `COc1ccc(C2CC(=O)Nc3sc(=N)c4c(N)c(C#N)c(N)nc4c32)cc1OC` (stereo not drawn), the inhibition was 92.7% (active).

For the compound `COC(=O)/C=C\C(=O)Nc1cccc([N+](=O)[O-])c1`, the inhibition was 73% (active).

Regarding `CC(=O)c1nnn(-c2ccc(Cl)cc2C#N)c1C`, the inhibition is -27.7% (inactive).

Consider `CCc1cc(CNC(=O)CC2C(=O)NCCN2CC2CCCCC2)on1` (stereo not drawn), for which the inhibition is 4.79% (inactive).

On to `Cn1c(=O)n(CCc2ccccc2)c(=O)c2c1nc1n2CCCN1c1ccccc1`, for which the inhibition is -2.86% (inactive).

Turning to `CCOC(CNC(=O)C(=O)NCC(c1ccco1)N1CCN(c2ccc(OC)cc2)CC1)OCC` (stereo not drawn), the inhibition was -9.05% (inactive).

Take `CC(=O)N/C(=C\c1ccccc1)C(=O)OC(C)C(=O)N(C)c1ccccc1` (stereo not drawn): the inhibition is -1.59% (inactive).

As for `Cc1c(C#N)c(NC(=O)c2ccccc2)n(Cc2ccccc2)c1C`, the inhibition is -12.1% (inactive).

For the compound `Cc1ccc(S(=O)(=O)N2CCOCC2)cc1C(=O)OC1CCCCC1=O` (stereo not drawn), the inhibition was -6.92% (inactive).

Consider `COc1ccc(/C=N/NC(=O)Cn2cc(C(F)(F)F)ccc2=O)cc1`, for which the inhibition was 3.51% (inactive).

On to `O=C(c1ccco1)N1CCN(CCOc2ccccc2)CC1`, for which the inhibition was -1.03% (inactive).

With `CCOc1ccc(C(=O)Nc2cccc(SC)c2)cc1`, the inhibition was 25.4% (inactive).

As for `COc1cccc(C(=O)c2cc3ccc(O)cc3oc2=O)c1`, the inhibition is 69.5% (active).

As to `CCOC(=O)C1C(c2ccc(O)cc2)NC(=O)NC1(O)C(F)(F)F` (stereo not drawn), the inhibition is -5.44% (inactive).

With `CC(C)(CNCC(O)c1ccccc1)N1CCOCC1` (stereo not drawn), the inhibition was 1.36% (inactive).

On to `COc1ccc(/C(C)=N/NC(=O)c2ccc3nc[nH]c3c2)cc1`, for which the inhibition was 8.86% (inactive).

As for `O=C(CCn1nnnc1CN1CCOCC1)N1CCC(c2ccccc2Cl)C1` (stereo not drawn), the inhibition was 2.44% (inactive).

Consider `O=C(NCC1(N2CCCCC2)CCCCC1)c1ccc(NS(=O)(=O)c2ccc(F)cc2)cc1`, for which the inhibition was 52.6% (active).

For the compound `CC(C)Cn1c(=O)c2ccccc2n2c(CCC(=O)NCc3ccccn3)nnc12`, the inhibition is 3.52% (inactive).

As to `[O-][N+]12CCCCC1CCCC2CO` (stereo not drawn), the inhibition is 4.81% (inactive).

In the case of `Cn1c(-c2ccco2)nc2cc3ccccc3cc21`, the inhibition is 66.2% (active).

For the compound `COc1ccc(C(=O)Nc2ccccc2C(=O)N/N=C/c2ccc(O)c(OC)c2)cc1`, the inhibition is 97.1% (active).

Take `COC(=O)c1c(NC(=O)c2ccccc2F)sc2c1C(C(=O)OC)CC2` (stereo not drawn): the inhibition is 2.31% (inactive).

Regarding `COc1ccc(NC(=O)CC(NC(C)c2ccccc2)C(=O)O)cc1` (stereo not drawn), the inhibition was -14.9% (inactive).

In the case of `COc1ccccc1OCc1ccc(C(=O)N2CCN(C)CC2)o1`, the inhibition was -1.97% (inactive).

On to `O=C1[C@@H]2C(c3cccnc3)=NO[C@@H]2C(=O)N1c1ccc(Cl)cc1Cl`, for which the inhibition is 3.23% (inactive).

On to `COc1ccc(C(=O)NC2CC2)cc1OC1CCN(C/C=C/c2ccccc2)CC1`, for which the inhibition was -4.81% (inactive).

Regarding `COc1ccc(C(=O)COC(=O)c2ccc3ccccc3n2)cc1`, the inhibition is -2.98% (inactive).

For the compound `O=C(Nc1nnc(C2CC2)s1)c1ccccn1`, the inhibition is -0.73% (inactive).

Consider `Cc1nc2ccc(C(=O)N/N=C/c3ccc(O)cc3)cc2[nH]1`, for which the inhibition is -1.64% (inactive).

As for `COc1cccc(N2CCN(c3ccc4nnc(CCC(=O)N5CCN(C)CC5)n4n3)CC2)c1`, the inhibition is 7.34% (inactive).

`COc1ccc(-c2nc(N)sc2C2(O)C(=O)Nc3c(Br)cc(F)cc32)cc1OC` (stereo not drawn): the inhibition was 7.83% (inactive).

Turning to `COc1ccc(-c2cn3ccc(C)cc3n2)cc1`, the inhibition was 64.2% (active).

Consider `O=C(Nc1ccn(Cc2ccccc2)n1)c1n[nH]c([N+](=O)[O-])c1Cl`, for which the inhibition is 0.241% (inactive).

Turning to `CCN(CC)C(=O)Oc1ccc(Br)cc1C(=O)Nc1ccc(F)c(Cl)c1`, the inhibition is -3.91% (inactive).

On to `O=C(N/N=C/c1ccccn1)c1cccc(NC(=O)c2ccc(Cl)cc2)c1`, for which the inhibition was 1.55% (inactive).

Regarding `CCOc1ccc(S(=O)(=O)Nc2cccc(C(=O)NCC3(N4CCCCC4)CCCCC3)c2)cc1`, the inhibition is 5.48% (inactive).

On to `C/C(=N\Nc1nncc2ccccc12)c1ccc(Cl)c([N+](=O)[O-])c1`, for which the inhibition is -6.62% (inactive).

In the case of `Nc1nonc1-n1nnc(C(=O)N/N=C/c2ccc(Cl)cc2)c1-c1ccc2c(c1)OCO2`, the inhibition was 2.68% (inactive).

On to `COc1ccc(C(=O)OCC(=O)NC(=O)CCSc2ccccc2)cc1`, for which the inhibition is -1.32% (inactive).
